tim23-1 inh: growth inhibitors of tim23-1 mutant yeast; S. cerevisiae tim23-1 growth, BacTiter-Glo luminescence, 24 h; inhibition, % at 20 µM; AID 463212; 330,000 tested, 1.3% active;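 active means growth inhibition of the mutant yeast at or above 50%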;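 further: temperature-sensitive mutant grown at 25 °C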
tim10-1 inh: inhibits growth of tim10-1 mutant yeast; S. cerevisiae tim10-1 ts strain growth, BacTiter-Glo, 24 h; inhibition, % at 20 µM; 330,000 tested, 2.2% active;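 active means inhibition of at least 40%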;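 further: mutant grown at 25 °C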
PfHsp90 yeast 2: growth inhibition of yeast expressing Plasmodium Hsp90. AID 504621. S. cerevisiae expressing PfHsp90, BacTiter-Glo ATP, 48 h; yeast lacking PDR1 and PDR3 efflux regulators. inhibition, % at 9.4 µM. 310,000 tested, 0.32% active;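 active means every replicate shows inhibition above about 80%, whatever the replicate mean, limit read from the data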
TIM10 inh: TIM10 yeast growth inhibition; 330,000 tested, 1.4% active; AID 463195; inhibition, % at 10 µM; S. cerevisiae TIM10 strain growth, BacTiter-Glo luminescence, 24 h;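 active means inhibition of 40% or more at the single tested concentration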;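 further: wild-type TIM10 isogenic control strain grown at permissive 25 °C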
B2AR ag: human beta-2 adrenergic receptor agonism by FAP; P07550; Am2.2-beta2AR cells, FAP receptor internalization, flow cytometry; response, % (no concentration beside the values); 340,000 tested, 0.43% active; AID 504454;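 active means response above a set limit, near 3 SD of response in nonfluorescent compounds, cut at about 42% in these data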
Target sequence (P07550 whole entry, looked up): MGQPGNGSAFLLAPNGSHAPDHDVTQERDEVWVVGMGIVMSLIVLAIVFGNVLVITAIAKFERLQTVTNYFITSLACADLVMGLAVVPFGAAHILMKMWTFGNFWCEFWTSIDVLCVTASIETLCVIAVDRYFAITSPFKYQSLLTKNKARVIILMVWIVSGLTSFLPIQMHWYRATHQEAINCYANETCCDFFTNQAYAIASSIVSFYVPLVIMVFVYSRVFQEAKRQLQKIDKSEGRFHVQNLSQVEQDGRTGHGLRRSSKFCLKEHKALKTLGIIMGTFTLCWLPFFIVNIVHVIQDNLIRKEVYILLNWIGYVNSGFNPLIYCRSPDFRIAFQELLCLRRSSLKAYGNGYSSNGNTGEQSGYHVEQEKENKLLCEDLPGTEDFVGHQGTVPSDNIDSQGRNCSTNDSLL
tim10-1 confirm: confirmation of tim10-1 mutant yeast growth inhibitors. S. cerevisiae tim10-1 ts strain growth, BacTiter-Glo, 24 h. 7,400 tested, 56% active. inhibition, % at 20 µM. shares compounds with tim10-1 inh. AID 463213;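 active means inhibition of yeast growth at or above a set limit in either of two repeat tests at 20 µM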;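 further: tim10-1 mutant grown at permissive 25 °C to find synthetic lethal compounds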
Of the large screens only hits and unclear results are named; the others gave an inactive call (follow-up assays come after a bar, where shown). A selection: hits, their analogues and other compounds. The true share with any hit is near 3.8%.

COc1ccc2cc3cc(C(=O)NCc4cccs4)oc3nc2c1	none (no result: PfHsp90 yeast 2)
Cc1cc(C(=O)CSc2nnc(N)s2)c(C)n1CCc1ccc(Cl)cc1	none
COc1ccccc1NS(=O)(=O)c1cc(NC(=O)c2ccc(Cl)nc2)ccc1Cl	none (no result: PfHsp90 yeast 2)
CCN(CC)c1ccc(/C=N/NC(=O)Nc2ccccc2)cc1	none
C=CC(=O)Nc1cccc(Nc2nc(N[C@H]3CC[C@H](N(C)C)CC3)nc3c2ncn3C(C)C)c1	none (no result: tim23-1 inh, tim10-1 inh, TIM10 inh)
Cc1ccc(NC(=S)/N=C(\N)Nc2nc(C)c3cc(C)ccc3n2)c(C)c1	tim10-1 inh 50 | tim10-1 confirm 37
Cc1ccc(S(=O)(=O)N2CCCCC2)cc1NC(=O)Cn1cnc2c1c(=O)n(C)c(=O)n2C	none (no result: PfHsp90 yeast 2)
CCCc1cc(=O)oc2cc(OCC(=O)N3CCN(C(=O)C4COc5ccccc5O4)CC3)ccc12 (stereo not given)	none
CCCCCc1ccc(OCCCC[n+]2ccccc2)c(CCCCC)c1	tim10-1 inh 43 | tim10-1 confirm 32
CCOC(=O)c1nnc(-c2ccc(C)cc2)nc1Oc1ccc(Cl)cc1Cl	tim10-1 inh 50.4 | tim10-1 confirm 31.2
O=C(O)c1ccc(NC(=S)NCc2ccccc2)cc1	none
COC(=O)c1ccsc1NC(=O)CCS(=O)(=O)c1ccccc1	tim10-1 inh 41.5 | tim10-1 confirm inactive
Cc1ccccc1C1C(C#N)=C2N=C(N)c3c(sc4c3CCCCC4)N2C2=C1C(=O)CC(C)(C)C2 (stereo not given)	none (no result: PfHsp90 yeast 2)
Cc1ccc(NC(=O)c2ccc(C(=O)c3ccccc3)cc2)nc1	none
COCCOC(=O)C1=C(C)N(c2ccccc2)C(=S)NC1c1ccccc1C(F)(F)F (stereo not given)	none
O=c1cc(-c2ccco2)oc2c1ccc1ccccc12	none
O=[N+]([O-])c1ccc(Sc2nccn2Cc2ccccc2)c([N+](=O)[O-])c1	tim10-1 inh 50.9 | tim10-1 confirm inactive
O=C(Nc1ccon1)Nc1ccc(Cl)cc1Cl	none
COc1ccc(CCNC(=O)Nc2cccs2)c(OC)c1	tim10-1 inh 41 | tim10-1 confirm 36
O=C(c1ccc(-c2cccc(C(F)(F)F)c2)o1)N1CCCCCCC1	tim10-1 inh 41 | tim10-1 confirm 30
FC(F)(F)c1nc(N2CCCC2)ncc1-c1nnnn1-c1ccc(Cl)cc1	tim10-1 inh 40.4 | tim10-1 confirm inactive
O=C(NCC(c1ccco1)N1CCN(c2ccccc2)CC1)OCc1ccccc1 (stereo not given)	tim10-1 inh 40.8 | tim10-1 confirm inactive
O=C1CC2c3ccccc3C1C1C(=O)N(Cc3ccccc3)C(=O)C21 (stereo not given)	none
O=C(NC(=S)Nc1cc(Cl)ccc1N1CCOCC1)c1ccc(-c2cccc(Cl)c2)o1	none
Nc1cc2c(cc1C(=O)c1ccc(Cl)cc1)OCCO2	tim10-1 inh 41 | tim10-1 confirm 33
C=C(C)COc1ccc(-c2[nH]ncc2-c2ccc(OC)c(OC)c2)c(O)c1	tim10-1 inh 45.7 | tim10-1 confirm 33.5
O=C(NNC(=S)NC(=O)C12CC3CC(CC(C3)C1)C2)c1ccncc1	tim10-1 inh 60 | tim10-1 confirm inactive
Cc1ccc2c(c1)c1c(n2C)C(C(N)=O)CCC1 (stereo not given)	none (no result: PfHsp90 yeast 2)
COc1ccccc1N1CCN(C(=O)c2oc3cc(C)cc(C)c3c2C)CC1	tim10-1 inh 45 | tim10-1 confirm inactive
O=C(Cn1nc(C(F)(F)F)c2c1CCC2)NCc1ccc(Cl)cc1	tim10-1 inh 41 | tim10-1 confirm inactive
O=CNc1c(Cl)cc2c(c1Cl)Cc1cc([N+](=O)[O-])ccc1-2	none (no result: tim23-1 inh, tim10-1 inh, PfHsp90 yeast 2, TIM10 inh)
CCOc1ccc(NC(=O)CCC(=O)NNC(=O)c2ccc(Br)o2)cc1	none
COc1cc(C)c(CN2CCC(Oc3ccc(C(=O)N4CCCC4)cc3)CC2)cc1C	none
Cc1csc(SCC(=O)Nc2ccc3[nH]c(=O)[nH]c3c2)n1	none
Cc1cc(C)cc(NC(=S)NCc2ccc3[nH]c4c(c3c2)CCCC4)c1	tim10-1 inh 40.7 | tim10-1 confirm inactive
Cc1ccc(C)c(-c2cc(C(=O)NNC(=S)NCC(C)C)c3ccccc3n2)c1	tim10-1 inh 47.0 | tim10-1 confirm inactive
O=C(Nc1ccc(Cl)cc1)NC1CCCCC1Cc1ccco1 (stereo not given)	tim10-1 inh 47 | tim10-1 confirm 41
COc1ccc(C(=O)CSc2nnc(-c3ccc(C)cc3)o2)cc1	none (no result: PfHsp90 yeast 2)
O=C(Nc1ccc(Br)cn1)c1ccc(Br)s1	none
O=C(Nc1ccc(NS(=O)(=O)c2ccccc2)cc1)c1ccccc1Cl	none
Cc1ccccc1C(=O)/C=C1/c2ccccc2CC(C)(C)N1C	tim10-1 inh 41.9 (no result: PfHsp90 yeast 2) | tim10-1 confirm inactive
COCCCn1nnnc1SCC(=O)N1c2ccccc2CC1C (stereo not given)	none
COc1cccc(OC)c1C(=O)N1CCNCC1	none
Cc1cccn2c(=O)c3cc(C(=O)NC4CCCC4)c(=N)n(Cc4ccc(F)cc4)c3nc12	tim10-1 inh 43, B2AR ag 103 | tim10-1 confirm inactive
Cc1ccc(NC(=O)CSc2nc3sc(C)cc3c(=O)n2C)cc1	none
CC(C)C(=O)N1CCN(c2ccccc2NC(=O)c2ccc([N+](=O)[O-])o2)CC1	tim10-1 inh 59.1 | tim10-1 confirm 56.1
COc1ccc(C(=O)Nc2ccc(Cl)c(S(=O)(=O)Nc3ccccc3OC)c2)cc1	tim10-1 inh 41.1 | tim10-1 confirm inactive
CCOC(=O)/C=C(\C)Sc1cc(=O)oc2ccccc12	none
O=C(O)c1ccc(CSc2nc3ccc(N4C(=O)C5C6C=CC(C6)C5C4=O)cc3s2)cc1 (stereo not given)	tim10-1 inh 52 | tim10-1 confirm inactive
Cc1ccc(NC(=O)c2ccccc2NC(=O)Cc2ccccc2)cc1	tim10-1 inh 44 | tim10-1 confirm inactive
CCCOP(=O)(c1ccc(N(C)C)cc1)C(O)c1ccc(Cl)cc1 (stereo not given)	none
CCn1c(SCC(=O)Nc2cccc(OC)c2)nc2c(c1=O)SCC2	none (no result: PfHsp90 yeast 2)
c1ccc(Nc2nc(-c3cccnc3)cs2)nc1	none
O=C(NC(=S)Nc1ccccc1N1CCCC1)c1ccc(F)cc1	tim10-1 inh 41.3 | tim10-1 confirm inactive
CN1CCN(c2ccccc2NC(=O)c2ccc(-c3cccc(Cl)c3)o2)CC1	tim10-1 inh 59.8 | tim10-1 confirm 46.6
O=C(CSc1nnc(COc2ccc(F)cc2)o1)N1c2ccccc2CCc2ccccc21	tim10-1 inh 42 (no result: PfHsp90 yeast 2) | tim10-1 confirm inactive
O=C(/C=C/C=C/c1ccccc1)CC1(O)C(=O)N(CCc2ccccc2)c2ccccc21 (stereo not given)	tim10-1 inh 45.0, B2AR ag 93.1 (no result: PfHsp90 yeast 2) | tim10-1 confirm 52.5
O=C(Oc1ccc2c(c1)O/C(=C\c1ccncc1)C2=O)c1ccccc1	tim10-1 inh 42 | tim10-1 confirm inactive
CCCC(=O)c1ccc(N2CCN(C(=O)c3ccccc3)CC2)c(F)c1	none
CCn1nc(NS(=O)(=O)c2ccc(NC(C)=O)cc2)c2cc3ccc(C)cc3nc21	none
CCOC(=O)/C(=N/Nc1ccccc1)c1csc(Nc2ccccc2)n1	tim10-1 inh 48.1 | tim10-1 confirm inactive

Assay outcomes: PubChem BioAssay, several laboratories
